# Measurements published in PubChem BioAssay (NCATS).
# Records with an inconclusive call do not appear. A number with no mark means an inactive call. Activity calls are given as the source filed them. Calls come from the whole dose curve; as a rule, active = well fitted curve in the direction sought with a large enough effect; inconclusive = small, poorly fitted or top-dose-only effect, or another doubt; inactive = no such curve, though single readings can be large; an effect the other way counts as inactive or inconclusive.
# Legend:
# [1] = qHTS of pediatric cancer cell lines to identify multiple opportunities for drug repurposing: Primary screen for BT-12 cells (AID 1347101); note: nearly all actives have a fitted effect of over 25% in size; note: potency is the fitted concentration of half-maximal effect;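 for activity change, negative = cytotoxic: plate controls were DMSO for no effect and bortezomib positive control for full effect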
# Summary of the method: (§1)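 Cells (500-1,000/well) rested 5 h, then received compounds for 48 h; metabolically active cells were measured by CellTiter-Glo luminescence. Final concentrations spanned up to 46 µM (MIPE, 11-point) or 0.59 nM-46 µM (NPC, 8-point) in primary screens, 11-point in follow-ups.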
# [2] = qHTS of pediatric cancer cell lines to identify multiple opportunities for drug repurposing: Primary screen for Rh18 cells (AID 1347102); note: nearly all actives have a fitted effect of over 65% in size; note: potency is the fitted concentration of half-maximal effect; for activity change, negative = cytotoxic: % is set by controls: 0 for no effect and ±100 for the full control effect
# Summary of the method: (§2)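 Cells (500-1,000/well) in growth media were settled 5 h at 37 degrees C, then given compounds for 48 h. Viability was read as CellTiter-Glo luminescence. Primary runs used MIPE at 11 points (0.78 nM-46 µM) and NPC at 8 points (0.59 nM-46 µM); follow-ups used 11 points.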
# [3] = qHTS of pediatric cancer cell lines to identify multiple opportunities for drug repurposing: Primary screen for OHS-50 cells (AID 1347103); note: nearly all actives have a fitted effect of over 40% in size; note: potency is the fitted concentration of half-maximal effect;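 for activity change, negative = cytotoxic: plate controls were DMSO neutral control for no effect and bortezomib positive control for full effect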
# Summary of the method: as §1
# [4] = qHTS of pediatric cancer cell lines to identify multiple opportunities for drug repurposing: Primary screen for RD cells (AID 1347104); note: nearly all actives have a fitted effect of over 55% in size; note: potency is the fitted concentration of half-maximal effect
# Summary of the method: (§3)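 Phenotypic viability qHTS, 48 h compound exposure, CellTiter-Glo luminescence read-out; multi-concentration dosing so that potency and efficacy derive directly from the primary screen's curves.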
# [5] = qHTS of pediatric cancer cell lines to identify multiple opportunities for drug repurposing: Primary screen for MG 63 (6-TG R) cells (AID 1347105); note: nearly all actives have a fitted effect of over 50% in size; note: potency is the fitted concentration of half-maximal effect; for activity change, negative = cytotoxic: % is set by controls: 0 for no effect and ±100 for the full control effect
# Summary of the method: as §3
# [6] = qHTS of pediatric cancer cell lines to identify multiple opportunities for drug repurposing: Primary screen for control Hh wild type fibroblast cells (AID 1347106); note: nearly all actives have a fitted effect of over 55% in size; note: potency is the fitted concentration of half-maximal effect;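 for activity change, negative = cytotoxic: % is set by controls: 0 for no effect and ±100 for the full control effect; a drop in luminescence marks cytotoxicity and a rise apparent proliferation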
# Summary of the method: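 Viability after 48 h compound treatment at 37C, 500-1,000 cells/well, read as ATP luminescence with CellTiter-Glo. Primary screens used 11-point (MIPE, 0.78 nM-46 µM) or 8-point (NPC, 0.59 nM-46 µM) final concentrations; follow-up screens used 11-point dilutions.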
# [7] = qHTS of pediatric cancer cell lines to identify multiple opportunities for drug repurposing: Primary screen for Rh41 cells (AID 1347108); note: nearly all actives have a fitted effect of over 70% in size; note: potency is the fitted concentration of half-maximal effect
# Summary of the method: as §3
# [8] = qHTS of pediatric cancer cell lines to identify multiple opportunities for drug repurposing: Confirmatory screen for NB1643 cells (AID 1347109); note: nearly all actives have a fitted effect of over 45% in size; note: potency is the fitted concentration of half-maximal effect;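 for activity change, negative = cytotoxic: plate controls were DMSO for no effect and bortezomib for full effect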
# Summary of the method: as §2
# [9] = qHTS of pediatric cancer cell lines to identify multiple opportunities for drug repurposing: Confirmatory screen for A673 cells (AID 1347110);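 note: potency is the fitted concentration of half-maximal effect; cells exposed to compound for 48 h before the viability read; nearly all actives have a fitted effect of over 65% in size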
# Summary of the method: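 Concentration-response curves came straight from titrations: 11 points (0.78 nM to 46 µM) for MIPE and several concentrations (0.59 nM to 46 µM) for NPC in primary, 11 points in follow-up. Readout: ATP luminescence at 48 h.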
# [10] = qHTS of pediatric cancer cell lines to identify multiple opportunities for drug repurposing: Confirmatory screen for SK-N-MC cells (AID 1347111);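 note: potency is the fitted concentration of half-maximal effect; cells exposed to compound for 48 h before the readout; nearly all actives have a fitted effect of over 70% in size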
# Summary of the method: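 Metabolically active cells were quantified by ATP-dependent luminescence (CellTiter-Glo, 15 min at room temperature) following 48 h treatment. Cells had been plated at 500-1,000 per well and settled for 5 h beforehand.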
# [11] = qHTS of pediatric cancer cell lines to identify multiple opportunities for drug repurposing: Confirmatory screen for LAN-5 cells (AID 1347113); note: nearly all actives have a fitted effect of over 65% in size; note: potency is the fitted concentration of half-maximal effect
# Summary of the method: as §2
# [12] = qHTS of pediatric cancer cell lines to identify multiple opportunities for drug repurposing: Confirmatory screen for DAOY cells (AID 1347114); note: potency is the fitted concentration of half-maximal effect; nearly all actives have a fitted effect of over 65% in size
# Summary of the method: (§4)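 Viability measured as metabolically active cells via CellTiter-Glo luminescence following 48 hours of compound exposure, 11-point dilutions in confirmatory testing. 500-1,000 cells/well plated 5 hours before dosing; controls were DMSO and 2.3 µM bortezomib.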
# [13] = qHTS of pediatric cancer cell lines to identify multiple opportunities for drug repurposing: Confirmatory screen for NB-EBc1 cells (AID 1347115);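 note: cells exposed to compound for 48 h before the viability read; nearly all actives have a fitted effect of over 45% in size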; note: potency is the fitted concentration of half-maximal effect; for activity change, negative = cytotoxic: % is set by controls: 0 for no effect and ±100 for the full control effect
# Summary of the method: as §2
# [14] = qHTS of pediatric cancer cell lines to identify multiple opportunities for drug repurposing: Confirmatory screen for SJ-GBM2 cells (AID 1347116); note: nearly all actives have a fitted effect of over 60% in size; note: potency is the fitted concentration of half-maximal effect;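 for activity change, negative = cytotoxic: plate controls were DMSO for no effect and bortezomib for full effect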
# Summary of the method: as §4
# [15] = qHTS of pediatric cancer cell lines to identify multiple opportunities for drug repurposing: Confirmatory screen for BT-37 cells (AID 1347117); conditions: BT-37 pediatric cancer cells, viability; activity change, negative = cytotoxic: at 45.9 µM (top of the series); note: nearly all actives have a fitted effect of over 55% in size; note: potency is the fitted concentration of half-maximal effect;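 for activity change, negative = cytotoxic: plate controls were DMSO for no effect and bortezomib for full effect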
# Summary of the method: as §2
# [16] = qHTS of pediatric cancer cell lines to identify multiple opportunities for drug repurposing: Confirmatory screen for TC32 cells (AID 1347118); note: potency is the fitted concentration of half-maximal effect
# Summary of the method: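 Luminescent ATP read-out (CellTiter-Glo) of metabolically active TC32 cells after 48 h exposure. Concentration-response curves came from 11-point (MIPE, 0.78 nM–46 µM) or 8-point (NPC, 0.59 nM–46 µM) primary titrations; follow-up used 11 points.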
# [17] = qHTS of pediatric cancer cell lines to identify multiple opportunities for drug repurposing: Confirmatory screen for MG 63 (6-TG R) cells (AID 1347119); note: nearly all actives have a fitted effect of over 55% in size; note: potency is the fitted concentration of half-maximal effect
# Summary of the method: as §2
# [18] = qHTS of pediatric cancer cell lines to identify multiple opportunities for drug repurposing: Confirmatory screen for control Hh wild type fibroblast cells (AID 1347121);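 note: plate controls were DMSO for no effect and bortezomib for full effect; nearly all actives have a fitted effect of over 70% in size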
# Summary of the method: as §2
# [19] = qHTS of pediatric cancer cell lines to identify multiple opportunities for drug repurposing: Confirmatory screen for BT-12 cells (AID 1347112); note: nearly all actives have a fitted effect of over 55% in size; note: potency is the fitted concentration of half-maximal effect; for activity change, negative = cytotoxic: % is set by controls: 0 for no effect and ±100 for the full control effect
# Summary of the method: as §2
# [20] = qHTS of pediatric cancer cell lines to identify multiple opportunities for drug repurposing: Primary screen for Rh30 cells (AID 1347107); note: potency is the fitted concentration of half-maximal effect; nearly all actives have a fitted effect of over 75% in size
# Summary of the method: as §2
structure (smiles),measurement,setting,value
COc1cc2c(Nc3ccc(Cl)c(Cl)c3F)ncnc2cc1OCC1C[C@@H]2CN(C)C[C@H]2C1,Potency,[1],24.3 µM (active)
same,Potency,[2],18.7 µM (active)
same,Potency,[3],4.85 µM (active)
same,Potency,[4],16.6 µM (active)
same,Potency,[5],14.8 µM (active)
same,Potency,[6],20.9 µM (active)
same,Potency,[7],9.35 µM (active)
C[C@H]1[C@@H](OC(=O)CCC(=O)O)O[C@@H]2O[C@@]3(C)CC[C@@H]4[C@H](C)CC[C@@H]1[C@@]24OO3,Potency,[1],1.22 µM (active)
same,Potency,[2],14.8 µM (active)
same,Potency,[3],1.09 µM (active)
same,Potency,[4],1.66 µM (active)
same,Potency,[5],18.7 µM (active)
same,Potency,[6],inactive
same,Potency,[7],2.35 µM (active)
same,Potency,[8],14.7 µM (active)
same,Potency,[9],2.33 µM (active)
same,Potency,[10],3.29 µM (active)
same,Potency,[11],16.5 µM (active)
same,Potency,[12],23.3 µM (active)
same,Potency,[13],5.22 µM (active)
same,Potency,[14],1.17 µM (active)
same,Potency,[15],3.69 µM (active)
same,Potency,[16],9.27 µM (active)
same,Potency,[17],20.8 µM (active)
same,Potency,[18],inactive
C=CC(=O)Nc1ccc2ncnc(Nc3ccc(OCc4cccc(F)c4)c(Cl)c3)c2c1,Potency,[1],0.0172 µM (active)
same,Potency,[2],7.43 µM (active)
same,Potency,[3],0.0043 µM (active)
same,Potency,[4],0.0296 µM (active)
same,Potency,[5],0.296 µM (active)
same,Potency,[7],0.235 µM (active)
same,Potency,[8],14.7 µM (active)
same,Potency,[9],3.29 µM (active)
same,Potency,[10],7.37 µM (active)
same,Potency,[19],10.4 µM (active)
same,Potency,[11],20.8 µM (active)
same,Potency,[12],7.37 µM (active)
same,Potency,[13],20.8 µM (active)
same,Potency,[14],2.61 µM (active)
same,Potency,[15],9.27 µM (active)
same,Potency,[16],7.37 µM (active)
same,Potency,[17],8.27 µM (active)
O=C1NC(=O)C(=Cc2ccc3nccc(-c4ccncc4)c3c2)S1,Potency,[1],0.385 µM (active)
same,Potency,[2],0.469 µM (active)
same,Potency,[3],0.0385 µM (active)
same,Potency,[4],0.372 µM (active)
same,Potency,[5],0.0743 µM (active)
same,Potency,[20],1.48 µM (active)
same,Potency,[7],0.59 µM (active)
same,Potency,[8],6.57 µM (active)
same,Potency,[9],4.65 µM (active)
same,Potency,[12],8.27 µM (active)
same,Potency,[13],inactive
same,Potency,[16],inactive
same,Potency,[17],1.04 µM (active)
CN(C)c1ccc2cc(C(=O)N[C@@H](CCCN=C(N)CCl)C(=O)NCc3ccccc3)ccc2c1,Potency,[1],24.3 µM (active)
same,Potency,[2],20.9 µM (active)
same,Potency,[3],4.85 µM (active)
same,Potency,[4],13.2 µM (active)
same,Potency,[6],inactive
same,Potency,[20],4.69 µM (active)
same,Potency,[7],14.8 µM (active)
O=C(C=CC#Cc1cccc(NS(=O)(=O)c2ccccc2)c1)NO,Potency,[1],7.69 µM (active)
same,Potency,[2],1.66 µM (active)
same,Potency,[3],5.44 µM (active)
same,Potency,[4],5.26 µM (active)
same,Potency,[5],5.9 µM (active)
same,Potency,[20],11.8 µM (active)
same,Potency,[8],2.33 µM (active)
same,Potency,[9],1.65 µM (active)
same,Potency,[10],0.414 µM (active)
same,Potency,[11],2.61 µM (active)
same,Potency,[12],7.37 µM (active)
same,Potency,[13],5.85 µM (active)
same,Potency,[14],4.65 µM (active)
same,Potency,[15],2.61 µM (active)
same,Potency,[16],0.737 µM (active)
same,Potency,[17],2.61 µM (active)
COc1cc(C)c(Sc2cnc(NC(=O)c3ccc(CNC(C)C(C)(C)C)cc3)s2)cc1C(=O)N1CCN(C(C)=O)CC1 (centres undefined),Potency,[1],19.3 µM (active)
same,Potency,[2],14.8 µM (active)
same,Potency,[3],4.85 µM (active)
same,Potency,[4],14.8 µM (active)
same,Potency,[5],14.8 µM (active)
same,Potency,[7],7.43 µM (active)
CC(=O)N1CCN(c2ccc(OCc3nn(C)c(C)c3-c3cccc4c(CCCOc5cccc6ccccc56)c(C(=O)O)n(Cc5cccnc5)c34)cc2)CC1,Potency,[1],2.43 µM (active)
same,Potency,[2],0.59 µM (active)
same,Potency,[3],0.109 µM (active)
same,Potency,[4],1.66 µM (active)
same,Potency,[5],14.8 µM (active)
same,Potency,[20],4.69 µM (active)
same,Potency,[7],0.743 µM (active)
same,Potency,[8],inactive
same,Potency,[10],20.8 µM (active)
same,Potency,[19],inactive
same,Potency,[13],inactive
same,Potency,[15],inactive
same,Potency,[17],inactive
same,Potency,[18],inactive
CN1CCCN(C(=O)c2cccc(-c3ccc(C=C4C(=O)Nc5ccc(Cl)cc54)o3)c2)CC1,Potency,[1],24.3 µM (active)
same,Potency,[2],7.43 µM (active)
same,Potency,[3],13.7 µM (active)
same,Potency,[4],33.2 µM (active)
same,Potency,[6],inactive
same,Potency,[20],18.7 µM (active)
same,Potency,[7],18.7 µM (active)
COc1ccc2c(c1OC)C(=O)OC2[C@H]1c2c(cc3c(c2OC)OCO3)CCN1C (some centres undefined),Potency,[1],1.09 µM (active)
same,Potency,[2],inactive
same,Potency,[3],0.137 µM (active)
same,Potency,[4],0.372 µM (active)
same,Potency,[7],0.469 µM (active)
same,Potency,[8],inactive
same,Potency,[19],inactive
same,Potency,[11],inactive
same,Potency,[13],inactive
same,Potency,[14],inactive
same,Potency,[15],inactive
same,Potency,[16],2.93 µM (active)
same,Potency,[18],inactive
CCN(CC)CCCCNc1ncc2c(n1)N(C)C(=O)N(c1c(Cl)c(OC)cc(OC)c1Cl)C2,Potency,[1],17.2 µM (active)
same,Potency,[2],11.8 µM (active)
same,Potency,[3],19.3 µM (active)
same,Potency,[4],18.7 µM (active)
same,Potency,[5],inactive
same,Potency,[7],18.7 µM (active)
CCN1CCN(C(=O)N[C@H](C(=O)N[C@@H]2C(=O)N3C(C(=O)O)=C(CSc4nnnn4C)CS[C@@H]23)c2ccc(O)cc2)C(=O)C1=O,"activity change, negative = cytotoxic",[1],17.1% [at 11.5 µM]
same,"activity change, negative = cytotoxic",[2],10.3% [at 9.22 µM]
same,"activity change, negative = cytotoxic",[3],20.3% [at 11.5 µM]
same,"activity change, negative = cytotoxic",[4],6.64% [at 9.22 µM]
same,"activity change, negative = cytotoxic",[5],4.31% [at 9.22 µM]
same,"activity change, negative = cytotoxic",[7],38.6% [at 9.22 µM]
COc1cccc2c1C(=O)c1c(O)c3c(c(O)c1C2=O)C[C@@](O)(C(=O)CO)C[C@H]3O[C@H]1C[C@H](N)[C@H](O)[C@H](C)O1,Potency,[1],0.485 µM (active)
same,Potency,[2],0.662 µM (active)
same,Potency,[3],0.611 µM (active)
same,Potency,[4],0.833 µM (active)
same,Potency,[7],0.743 µM (active)
same,Potency,[8],0.522 µM (active)
same,Potency,[9],0.928 µM (active)
same,Potency,[10],0.414 µM (active)
same,Potency,[19],1.47 µM (active)
same,Potency,[11],0.369 µM (active)
same,Potency,[12],3.69 µM (active)
same,Potency,[14],0.928 µM (active)
same,Potency,[15],0.293 µM (active)
same,Potency,[16],0.261 µM (active)
